Screens (PubChem BioAssay)
TTR transcr act – activators of transthyretin transcription; AID 1117267; actives 1.3% (n = 92,000); activation, % at 16.7 µM; SH-SY5Y TTR promoter Gaussia luciferase, luminescence; 100% = recombinant luciferase protein wells;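 active = activation above the mean of all tested compounds plus 3 SD, cut at about 9.5% in these data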;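 also: cells exposed to compounds for one day before reading; 0% = median of all test compound wells on the plate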
HuH7 TTR inh – HuH7 TTR transcription inhibition, counter-screen. shares compounds with TTR transcr act. HuH7 TTR promoter-Gaussia luciferase reporter, luminescence. inhibition, % at 16.7 µM. actives 4% (n = 1,100). AID 1117279;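 active = average inhibition above the solvent-only control wells' mean plus 3 SD, cut at about 15% in these data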;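 also: 0% = cells with DMSO only and 100% = cells with inhibitor control FD; inhibitors lower well luminescence so higher value means more inhibition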
TTR act confirm – human TTR transcription activation, confirmation | shares compounds with TTR transcr act | activation, % at 16.7 µM | 1,100 tested, under 10 active | SHSY5Y TTR promoter Gaussia luciferase, luminescence; 100% = purified Lucia enzyme wells, no cells;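 active = mean activation above a set limit taken from the earlier primary screen, cut at about 11% in these data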;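 also: 0% = DMSO-treated cells and 100% = recombinant Lucia luciferase without cells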
An asterisk follows results filed as active. The entries come from a sample that favours hits as a whole.

SMILES	TTR transcr act	others
Cc1ccc(-c2nnc(NC(=O)COc3ccc(F)cc3Cl)o2)cc1C	-1
Oc1ccc(/C=N/NC(=S)Nc2cccnc2)cc1O	-2
O=C1CCC[C@H]2C[C@H](NCc3ccc(Cl)c(Cl)c3)CC[C@]23CCCN13	-1
CC(C)NC(=O)N(C)C[C@H]1Oc2cc(Br)ccc2S(=O)(=O)N([C@H](C)CO)C[C@H]1C	0
COc1ccc(OC)c2[nH]c(=O)c(CCNC(=O)c3cccs3)cc12	0
COc1ccc([C@@]23CCN=C2c2[nH]c4ccccc4c2CCN3)c(N)c1	-1
COc1ccc(C2CC(c3ccc(OC)c(OC)c3)=NN2S(C)(=O)=O)cc1 (centres undefined)	-1
O=C(c1ccc(F)cc1)c1cnc(Nc2ccccc2)s1	15*	HuH7 TTR inh=-5;TTR act confirm=0
COc1cc(NC(=O)C(OC(=O)CNC(=O)c2ccccc2)c2ccccc2)cc(C(F)(F)F)c1 (centres undefined)	2
COc1ccccc1NC(=O)c1c(O)c2ccccc2[nH]c1=O	0
C[C@@H]1CCCCO[C@@H](CN(C)C(=O)Nc2ccc(F)cc2)[C@@H](C)CN([C@H](C)CO)C(=O)c2cc(NC(=O)Nc3ccc4c(c3)OCO4)ccc2O1	-1
O=C(OCCNC(=O)c1cc2ccccc2oc1=O)c1cccnc1	12*
COC(=O)C1CN(CC(C)C)CCS(=O)(=O)N1Cc1cccc(Cl)c1 (centres undefined)	2
CC1CCC2(CCC(=O)N2C[C@@H](O)c2ccccc2)CC1 (some centres undefined)	0
CN1CCN(c2ccc(-c3csc(N4CCC(C(N)=O)CC4)n3)cc2)CC1	0
Cc1ccc(N2C(=O)C3CCCN3C2=S)cc1C (centres undefined)	20*	HuH7 TTR inh=-9;TTR act confirm=0
COc1ccc(C2c3c(ccc4ccccc34)Oc3ncn4nc(CO/N=C/c5ccccc5)nc4c32)cc1 (centres undefined)	12*
C[C@H]1CCCN1c1ccc2c(c1)O[C@H]1CCN(C1)S2(=O)=O	-1
Cc1ccc(Cc2c(-c3ccccc3)nc3ccc(Br)cn23)cc1	1
O=C(Nc1nnc(C2CC2)s1)c1ccc(S(=O)(=O)c2ccccc2)cc1	16*	HuH7 TTR inh=7;TTR act confirm=-1
O=c1[nH]c2ccccc2nc1-c1nnnn1Cc1ccccc1	1
Cc1cccc(N(C)c2ncnc3onc(-c4ccc(F)cc4)c23)c1C	13*	HuH7 TTR inh=25*;TTR act confirm=0
Cc1ccc(NC(=S)N(C)N)cc1Cl	1
CCCC(=O)NC(c1ccc(OCC)cc1)c1ccc(OC)c(OC)c1 (centres undefined)	-1
O=C(O)c1ccc(COc2ccccc2/C=C2\NC(=O)N(Cc3ccc(F)cc3)C2=O)cc1	9
SMILES	TTR transcr act	others
O=C(NCCc1ccccc1)OCc1cn(-c2cccc(Cl)c2)nn1	2
COc1ccc(-n2cc(-c3ccc(OC(F)F)cc3)[n+]3c2CCCCC3)cc1	-1
COc1ccc(C(=O)Nc2cc(Cl)c(Br)cc2C(=O)O)cc1	-2
Cc1nn(Cc2ccccc2)c(Cl)c1C(=O)NCCc1ccc(Cl)cc1	-1
CC(C)c1ccc(NC(=O)O[C@H]2CC[C@@]34CCCN3C(=O)CCC[C@H]4[C@H]2C)cc1	0
Cc1ccsc1C(=O)Nc1nnc(-c2ccco2)o1	16*	HuH7 TTR inh=0;TTR act confirm=0
COc1ccc(C(NC(=O)C2CCN(Cc3ccc(Oc4ccccc4)cc3)CC2)c2ccccn2)cc1 (centres undefined)	1
Cc1ccc(N(CC(=O)NC(C)(C)C)C(=O)CCC(=O)Nc2nccs2)cc1C	9.7*	HuH7 TTR inh=-11;TTR act confirm=-1
O=C(Nc1ccc2oc(-c3ccncc3)nc2c1)c1ccc(F)cc1	-1
CC1=CN2CC(O)CN=C2C=C1 (centres undefined)	-1
COc1ccc(-c2[nH]c(-c3ccc(C)cc3)nc2SCC(=O)Nc2nccs2)cc1	10*	HuH7 TTR inh=-12;TTR act confirm=-1
CCc1ccc(-n2nc3ccc(NC(=O)c4ccc5c(c4)OCO5)cc3n2)cc1	14*	HuH7 TTR inh=-2;TTR act confirm=0
COc1ccc(N=Cc2c[nH][nH]c2=O)cc1	-1
C[C@H](CO)N1C[C@H](C)[C@H](CN(C)C(=O)c2ccncc2)OCc2cnnn2CCCC1=O	18*	HuH7 TTR inh=-8;TTR act confirm=0
C=CCN1C(=O)[C@H](CC(=O)NCC23CC4CC(CC(C4)C2)C3)[C@@]2(C(=O)OCC)CCCC=C12	-1
CNC(=O)c1sc(=S)n(-c2ccc(OC)cc2)c1N	0
O=C(O/N=C1/CCCc2occc21)c1ccccc1	-3
O=C(NCc1ccco1)c1ccc2sc([C@@H]3O[C@H](CO)[C@@H](O)[C@H]3O)nc2c1	0
C[C@H]1C2CC(OC(=O)Nc3ccc(C#N)cc3)C(C2)[C@H]2CCCCN21 (some centres undefined)	0
Cc1ccc(NC(=S)Nc2cccc(-c3n[nH]c(=S)o3)c2)cc1	74*	HuH7 TTR inh=1;TTR act confirm=0
COC(=O)c1c(NC(=O)C(=O)NCC2CCCO2)sc2c1CC(C)(C)OC2 (centres undefined)	3
CCCCn1c(N)c(N(CCC(C)C)C(=O)COC(=O)c2cccnc2SC)c(=O)[nH]c1=O	0
COc1ccc(N2C(=O)CC(N3CCN(C(=O)c4ccco4)CC3)C2=O)cc1 (centres undefined)	-1
NC(=O)CC(NC(=O)Cc1ccc(Br)cc1)c1ccc(NC2CCCC2)c([N+](=O)[O-])c1 (centres undefined)	2
COc1ccc(NC(=O)COC(=O)CCCOc2ccc(Cl)cc2Cl)cc1Cl	1
SMILES	TTR transcr act	others
Cc1cc(C(=O)N/N=C/C=C/c2cccc([N+](=O)[O-])c2)n[nH]1	0
CCC(=O)Nc1cc(Cl)ccc1N1CCN(C(=O)CC)CC1	12*	HuH7 TTR inh=-4;TTR act confirm=0
O=C(Nc1c(F)cc(F)cc1Br)c1cc(S(=O)(=O)N2CCN(c3ccccn3)CC2)ccc1F	11*	HuH7 TTR inh=1;TTR act confirm=-1
CCC[C@H]1[C@@H](NC(=O)c2ccc(OC)cc2)CC[C@@]23CCCN2C(=O)CCC[C@@H]13	2
COc1ccc(NC(=O)Nc2nnc(N3CCCCC3C)s2)cc1OC (centres undefined)	-1
CC(C)n1nnnc1C1(C)CSCC(=O)N1Cc1cccc(F)c1 (centres undefined)	-1
COc1ccc(CCn2c(C)nc3ccccc3c2=O)cc1OC	0
CC(=O)c1ccc(OCC(O)CNCc2ccc3c(c2)OCO3)cc1 (centres undefined)	0
Fc1c(-c2ccc3ncnc(NCc4cccs4)c3c2)ccc2c1OCO2	2
COc1cccc(NC(=O)C2CCCN2S(=O)(=O)c2ccc3c(c2)C(C)(C)C(=O)N3C)c1 (centres undefined)	-1
CCCC[C@H](C(=O)N(C)c1cccc(OC)c1)[C@@H](O)c1ccc2ccccc2c1	-1
Clc1cccc(-c2nc3ccc(Br)cn3c2Cc2ccccc2)c1	-1
C/C=C/c1ccc([C@H]2[C@@H](CN(CC(C)C)S(=O)(=O)c3ccccc3[N+](=O)[O-])N(C(=O)Nc3cccc(OC)c3)[C@H]2CO)cc1	0
Cc1ccc(CN2CCCCC(NC(=O)c3ccc(-c4ccccc4)cc3)C2=O)cc1 (centres undefined)	-2
Clc1ccccc1-c1nc(-c2ccncc2)no1	-1
CC(=Nc1ccccc1)C1=C(O)COC1=O	18*	HuH7 TTR inh=-6;TTR act confirm=0
Cc1cn([C@H]2C[C@H](O)[C@@H](CNC(=O)[C@H]3CCC(=O)N3)O2)c(=O)[nH]c1=O	2
